Results filed as inconclusive are left out. Activity calls are given as the source filed them. Calls follow the shape of the full dose curve.
assay: Nuclear factor erythroid 2-related factor 2/antioxidant responsive element (Nrf2/ARE) small molecule agonists: luciferase reporter gene qHTS assay in human keratinocytes (AID 1919969); details: KeratinoSens HaCaT ARE-luciferase, luminescence, 24 h; series mostly up to 92.4 µM; activity, positive = activation: at the top concentration; also: nearly all actives have a fitted effect of over 35% in size
From the text: National Center for Advancing Translational Sciences [NCATS]
Division of Preclinical Innovation [DPI]
U.S. Environmental Protection Agency [EPA]
National Institutes of Environmental Health Sciences [NIEHS]
National Toxicology Program [NTP]
U.S. Food and Drug Administration [FDA]
Oxidative stress has been implicated in the pathogenesis of a variety of diseases ranging from cancer to neurodegeneration. The antioxidant response element (ARE) signaling pathway plays an important role in the amelioration of oxidative stress. The KeratinoSens (Givaudan, Switzerland) is an in vitro test method which quantifies luciferase induction as a measure of activation of Keap1-Nrf2-antioxidationt/electrophile response element (ARE) dependant pathway in HaCaT human keratinocytes stably transfected with a selectable plasmid. The KeratinoSens assay is a cell-based assay with a reporter cell line to detect potential skin sensitizers by their ability to induce the Nrf2/ARE-response. The activation of the report gene under culture conditions can be detected by ONE-Glo Luciferase Assay System (Promega, Madison, WI). This cell line has been used to screen the Tox21 10K compound library to identify agonists that induce oxidative stress. The cytotoxicity of the Tox21 compound library against the KS-ARE cell line was tested in parallel by measuring the cell viability using CellTiter- Fluor assay system (Promega, Madison, WI) in the same wells.
HaCaT derived cell line KeratinoSens were dispensed at 1,500 cells/5uL/well in 1536-well white wall/solid bottom plates using a Multidrop Combi (ThermoFisher Scientific, Waltham, MA) dispenser. After the assay plates were incubated at 37 C/5% CO2 for 5 h, 23 nL of compounds dissolved in DMSO, positive controls or DMSO only was transferred to the assay plate by a pintool workstation (Kalypsys, San Diego, CA). The plates were incubated at 37 C/5% CO2 for 23 h, followed by addition of 1uL/well of CellTiter-Fluor reagent into the assay plates using a Flying Reagent Dispenser (Aurora Discovery, San Diego, CA) for cell viability readout that measures cytotoxicity. After 1 h incubation at 37 C/5% CO2 the fluorescence intensity was measured using a ViewLux (PerkinElmer, Shelton, CT) plate reader. Then 4uL/well of One-Glo were added using a Flying Reagent Dispenser. After the plates were incubated at room temperature for 30 min, the luminescence intensity in the assay plates was measured using ViewLux plate reader.
% is scaled to controls: 0 for no effect and ±100 for the full control effect; potency is read from the fitted curve at half-maximal effect.

Compound	activity, positive = activation	Potency
CC(C)=CCCC(C)C=O (stereo not given)	1.66% (inactive)	–
CC(C)(C)C1CCC(=O)CC1	–	68.6 µM (active)
CSc1cnc(C)cn1	-17.8% [at 240 µM] (inactive)	–
CCOC(=O)CC(C)O (stereo not given)	-11.1% (inactive)	–
CCCCCCCC1CCCC1=O (stereo not given)	1.98% (inactive)	–
CCn1c2ccccc2c2cc([N+](=O)[O-])ccc21	-0.348% (inactive)	–
C[C@@H]1C[C@H]2[C@@H]3CCC4=CC(=O)C=C[C@]4(C)[C@@]3(F)[C@@H](O)C[C@]2(C)[C@@]1(O)C(=O)COP(=O)(O)O	-0.946% (inactive)	–
O=C(N[C@@H](Cc1ccccc1)[C@@H](O)C(=O)N1C[C@@H](O)[C@@H](O)C1)c1cc2cc(Cl)ccc2[nH]1	-14.2% (inactive)	–
Oc1cccc2[nH]ccc12	5.63% [at 42.5 µM] (inactive)	–
CCN(CC)CCNc1ccc(CNC=O)c2sc3ccc(OC)cc3c(=O)c12	–	24.3 µM (active)
C=CC(C)(C)O	-2.02% (inactive)	–
COc1cc2c(cc1N)oc1ccccc12	–	62.4 µM (active)
CC(N)CCCC(C)(C)O (stereo not given)	0.182% [at 42.5 µM] (inactive)	–
C1=CCC(c2ccccc2)CC1 (stereo not given)	-1.59% (inactive)	–
CCOC(=O)Cn1cccc1-c1nc(-c2ccc(OC)cc2)c(-c2ccc(OC)cc2)s1	16% [at 42.5 µM] (inactive)	–
C=C(C)C(=O)OCC(O)CO (stereo not given)	-3.72% [at 42.5 µM] (inactive)	–
OCC(F)(F)F	4.85% (inactive)	–
O=S(=O)(c1ccccc1)c1ccc(Cl)cc1	-8.03% (inactive)	–
COc1ncnc(NS(=O)(=O)c2ccc(N)cc2)c1OC	-0.353% [at 42.5 µM] (inactive)	–
CCCC1CCC(=O)O1 (stereo not given)	-14.4% (inactive)	–

Compound	activity, positive = activation	Potency
Cc1ccc(C(=O)Oc2ccc(C(O)CNC(C)(C)C)cc2OC(=O)c2ccc(C)cc2)cc1 (stereo not given)	-12.1% [at 42.5 µM] (inactive)	–
COc1ccc(C(=O)Nc2ccccc2)cc1[N+](=O)[O-]	0.606% (inactive)	–
Cn1c(N)c(N=O)c(=O)n(C)c1=O	-9.78% (inactive)	–
CCCCCCOC(=O)CCC	-14.9% (inactive)	–
CC(C)(C)NCC(O)COc1ccc(NC(=O)NC2CCCCC2)cc1 (stereo not given)	5.06% [at 42.5 µM] (inactive)	–
CN(C)CCN1C(=O)c2ccccc2N(C)c2ccccc21	-7.02% [at 42.5 µM] (inactive)	–
O=C(O)c1cccc(N(Cc2cccnc2)c2ccc(OC(F)F)c(OC(F)F)c2)c1	-24.1% (inactive)	–
CC[N+](C)(CC)CCOC(=O)C(O)(c1ccccc1)C1CCCCC1 (stereo not given)	6.08% [at 42.5 µM] (inactive)	–
COC(C)(C)CCCC(C)CC=O (stereo not given)	-6.84% (inactive)	–
O=C(O)c1ccc(Cl)c(Cl)c1	-3.14% (inactive)	–
CCc1cccc(C)c1	15.7% (inactive)	–
C/C=C(\C)C(=O)OCCc1ccccc1	23.6% (inactive)	–
CC[C@@H](N)CO	9.58% (inactive)	–
CCCOC(=O)c1ccc(N)cc1	7.55% [at 42.5 µM] (inactive)	–
COc1ccc(-n2nc(CCC(=O)N(C)O)cc2-c2ccc(Cl)cc2)cc1	-20.2% [at 42.5 µM] (inactive)	–
Clc1nc(C(Cl)(Cl)Cl)c(Cl)c(Cl)c1Cl	–	21.7 µM (active)
CCCCCCCCCCCCCC=O	0.0623% [at 8.39 µM] (inactive)	–
CC1(C)S[C@@H]2[C@H](NC(=O)C(c3ccccc3)S(=O)(=O)O)C(=O)N2[C@H]1C(=O)O (stereo not given in full)	-6.52% [at 42.5 µM] (inactive)	–
CCOc1ccc([N+](=O)[O-])cc1	-39.8% (inactive)	–
CC(C)(C)OC(=O)c1ccccc1C(=O)O	11.2% (inactive)	–
